Out of some 50,000 compounds screened, about 800 (1.6%) showed an effect of 50% or more. The list comes from a sample in which strong results are over-represented; it also holds similar structures and randomly drawn compounds.

In the assay the target is Bcl-2-like protein 10 (Homo sapiens) (UniProt Q9HD36). The assay can be described thus: Phenotype converters, Bcl-B/TR3 peptide binding displacement, primary biochemical FP (AID 1240).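 Also: 0% = Bcl-B with tracer peptide and DMSO and 100% = tracer peptide lacking Bcl-B.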 The conditions noted are these: GST-Bcl-B / FITC-TR3 peptide fluorescence polarization; stronger effect = higher value; compound at 3.75 mg/L.
Chain of Bcl-2-like protein 10 (Homo sapiens) (Q9HD36 whole entry, looked up): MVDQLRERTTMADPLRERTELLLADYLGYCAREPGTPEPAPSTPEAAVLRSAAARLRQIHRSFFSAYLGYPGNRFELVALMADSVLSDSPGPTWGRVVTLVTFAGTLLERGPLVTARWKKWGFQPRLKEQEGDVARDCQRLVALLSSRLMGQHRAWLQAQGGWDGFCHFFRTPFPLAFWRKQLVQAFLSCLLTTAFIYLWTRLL
With `CN(C)c1ccc(NC(=O)c2ccc(Br)cc2)cc1`, the displacement was 48.8%.

Consider `CCOC(=O)/C(C#N)=C\c1ccc(F)cc1`, for which the displacement amounted to 2.3%.

As to `CC(=O)n1cc(/C=C2\N=C(c3ccccc3F)OC2=O)c2ccccc21`, the displacement is 7.6%.

As to `O=c1c2ccccc2nc(/C=C/c2cccc([N+](=O)[O-])c2)n1Cc1ccccc1`, the displacement is 12.9%.

For the compound `COc1cc(OC)c(C=Nc2ccccc2C(=O)Nc2ccccc2)cc1Br`, the displacement was found to be -6%.

Turning to `O=C1NC(=O)N(c2ccc(Cl)cc2)C(=O)/C1=C/c1ccc(F)cc1`, the displacement was 8.2%.

As for `CCc1cc2c(=O)c(-c3nc4ccccc4s3)coc2c(CN(C)C)c1O`, the displacement is -15%.

Consider `O=C(COc1ccc(Cl)cc1Br)Nc1ccc2c(c1)OCCO2`, for which the displacement was 1.8%.

In the case of `COC(=O)CN1C(=O)/C(=C/c2ccc(OCc3ccccc3Cl)c(OC)c2)SC1=S`, the displacement is 10.3%.

On to `Cc1ccc2nc(/C(C#N)=C\c3ccc(Br)cc3)[nH]c2c1`, for which the displacement was determined as 136%.

For `Cc1cc(N2C(=O)NC(=O)/C(=C\c3ccco3)C2=O)ccc1Br`, the displacement was 74%.

`CCCOc1ccc(N2C(=O)C3C4C=CC(C4=C(C)C)C3C2=O)cc1` (centres undefined): the displacement turned out to be 9.9%.

For `O=c1[nH]c(=O)n(-c2ccccc2Cl)c(O)c1C=NCCCn1ccnc1`, the displacement was 11.5%.

Turning to `CC(=O)NC1=NC(=O)/C(=C\c2ccc(C)o2)S1`, the displacement came to 96%.

For the compound `Cc1cc(C)c(-c2nn(-c3ccccc3)cc2C=O)c(C)c1`, the displacement worked out at 10.9%.

Consider `COc1ccc(/C=N/NC(=O)COc2ccccc2Br)cc1`, for which the displacement is 2.6%.

`CCOC(=O)c1c(-c2ccccc2)oc2ccc(OC(=O)c3ccc(OC)c(OC)c3)cc12`: the displacement amounted to 8.8%.

Take `N#C/C(=C\c1cccc(F)c1)c1nc(-c2ccc([N+](=O)[O-])cc2)cs1`: the displacement was determined as 8.5%.

Take `COc1ccccc1N1C(=O)c2cccc3c(N4CCCC4)ccc(c23)C1=O`: the displacement came to 102%.

For the compound `CCOC(=O)C1=C(C)N=c2s/c(=C\c3ccc(C(=O)O)cc3)c(=O)n2C1c1ccc(OC)c(OC)c1` (centres undefined), the displacement was -22.8%.

Regarding `O/N=C/c1cn(-c2ccccc2)nc1-c1ccccc1`, the displacement worked out at 10%.

As for `Cc1ccc(-c2nc3cc(Cl)ccc3o2)cc1NC(=O)/C=C/c1cccc([N+](=O)[O-])c1`, the displacement is -18.8%.

As to `CC(=O)Nc1ccc2sc(C)nc2c1`, the displacement came to 12.9%.

With `COC(=O)C(Cc1ccccc1)NC(=O)CCN1C(=O)c2cccc3cccc(c23)C1=O` (centres undefined), the displacement stood at 15%.

In the case of `O=C(NCc1ccncc1)c1ccc(Cl)cc1`, the displacement was -3.5%.

Take `CCOc1ccc(/C=C2\SC(=S)N(CCC(=O)N3CCOCC3)C2=O)cc1`: the displacement was determined as 100%.

Regarding `C=CCOc1ccc(/C=C/C(=O)c2ccc(Cl)cc2)cc1`, the displacement is -2.1%.

As for `Cc1cc(NC(=O)CCN2C(=O)/C(=C/c3ccccc3)SC2=S)no1`, the displacement was determined as 5.3%.

As for `O=C(/C=C/c1cccc(C(F)(F)F)c1)Nc1cccc([N+](=O)[O-])c1`, the displacement was 20.4%.

Turning to `COc1cc2c(NCc3ccco3)cc(O)c(CC(=O)Nc3ccc(Cl)cc3)c2cc1OC`, the displacement was determined as 13%.

As to `Oc1c(Br)cc2oc3c(c2c1/C=N/c1ncn[nH]1)CCCC3`, the displacement was found to be 8.5%.

In the case of `CCCCOC(=O)c1cccc(NC(=O)c2cc3ccccc3oc2=O)c1`, the displacement is 1.7%.

For `O=c1[nH]c(-c2ccc(-c3ccc(F)cc3)o2)nc2sc3c(c12)CCCC3`, the displacement turned out to be -13.3%.

Regarding `Cc1ccc(-c2ccc(OCC(=O)N3CCCc4ccccc43)cc2)cc1`, the displacement was found to be 59.3%.

Take `CCOC(=O)COc1ccc(/C=C2\C(=O)NC(=O)N(c3ccc(OC)cc3)C2=O)cc1OC`: the displacement is 0.6%.

On to `Cc1cc(NC(=O)c2ccc(Cl)cc2Cl)ccc1NC(=O)c1ccccc1`, for which the displacement stood at -2.3%.

On to `Cc1ccc(N2C(=O)/C(=C/c3ccc(Oc4ccc([N+](=O)[O-])cn4)cc3)C(=O)NC2=S)c(C)c1`, for which the displacement worked out at 7.3%.

In the case of `Cc1c(NC(=O)CSc2nnc(-c3cccc(F)c3)n2-c2ccccc2)c(=O)n(-c2ccccc2)n1C`, the displacement is 13.4%.

For the compound `CC(Cc1ccccc1)NC(=O)CC(c1ccccc1)c1ccc(O)c(Cl)c1Cl` (centres undefined), the displacement came to 2.6%.

Turning to `CCOc1ccccc1/C=C/C(=O)c1cccs1`, the displacement worked out at -11.9%.

For `C=CCSc1nc2ccccc2n1C(=O)C1C(C=C(Cl)Cl)C1(C)C` (centres undefined), the displacement was determined as 7.1%.

For `CC(C)CN1C(=O)c2ccc(C(=O)Nc3ccc(Br)cc3C(=O)O)cc2C1=O`, the displacement is -12.5%.

`COc1ccc(C2/C(=C(\O)c3ccc(F)cc3)C(=O)C(=O)N2c2nncs2)cc1` (centres undefined): the displacement is 11%.

Take `O=C(Oc1ccc(/C=N/NS(=O)(=O)c2ccc(Cl)cc2)cc1)c1ccco1`: the displacement worked out at 6.4%.

Take `CCOc1ccc(N2C(=O)CC(SC(=NC)Nc3ccc4c(c3)OCO4)C2=O)cc1` (centres undefined): the displacement came out at -6.7%.

For the compound `O=C1/C(=C/Nc2ccccc2NS(=O)(=O)c2ccccc2)CCc2ccccc21`, the displacement stood at 10.4%.

Consider `O=C1ON=C(c2ccccc2)/C1=C/c1ccc(Br)s1`, for which the displacement was found to be 70.8%.

In the case of `CCOc1ccc(C(=O)Nc2cccc3nsnc23)cc1[N+](=O)[O-]`, the displacement was 10.7%.

As for `C/C(=N\OC/C(O)=C(\C#N)c1nc2ccccc2[nH]1)c1ccc(Br)cc1`, the displacement is 46.6%.

With `CCN(CC)c1ccc(/C=C2/SC(NC(C)=O)=NC2=O)cc1`, the displacement was 61.1%.

Regarding `CN(C)/C=C1\N=C(c2ccccc2Br)OC1=O`, the displacement was -1.7%.

`CN(C)/C=C1\C=C2C(=O)c3ccccc3N2C1=O`: the displacement amounted to 162%.

On to `CCOc1ccc(/C=C2/C(=O)NC(=O)N(c3ccc(C)cc3)C2=O)cc1`, for which the displacement is -9.7%.

For the compound `c1ccc(Oc2cccc(CSc3nnnn3-c3ccccc3)c2)cc1`, the displacement is 1%.

As for `CNc1ccc([N+](=O)[O-])cc1N/C=C1\CCc2ccccc2C1=O`, the displacement came out at 126%.

For `CCC(=O)Nc1nc(C23CC4CC(CC(C4)C2)C3)c(C)s1`, the displacement is -2.7%.

For the compound `Cc1cc(N[C@@H]2O[C@@H](C)[C@H](O)[C@@H](O)[C@H]2O)c([N+](=O)[O-])cc1C`, the displacement is 6.5%.

Regarding `COc1ccc(/C(C)=N/NC(=O)CN(c2ccc(C)cc2)S(=O)(=O)c2ccccc2)cc1OC`, the displacement was 3.8%.

For `Cc1ccc(-n2nc3cc(C)c(NC(=O)c4ccco4)cc3n2)cc1`, the displacement came to 107%.

For `Cc1cc(S(=O)(=O)N2CCCC2C(=O)O)c(C)cc1Cl` (centres undefined), the displacement is -5.8%.

`Cc1cccc(-c2noc(-c3cccc([N+](=O)[O-])c3C)n2)c1`: the displacement amounted to 78.9%.

On to `Cc1ccc(Nc2ccc([N+](=O)[O-])ccc2=O)cc1`, for which the displacement stood at 136%.

As for `O=C(Nc1cccc2nsnc12)c1ccco1`, the displacement was 4%.

As to `COc1ccc([N+](=O)[O-])cc1-c1ccc(/C=C2\C(=O)NC(=O)N(c3cc(C)cc(C)c3)C2=O)o1`, the displacement was determined as 92.6%.

Turning to `Cc1ccc(NC2C=CS(=O)(=O)C2)cc1C` (centres undefined), the displacement was 6.7%.

Turning to `O=C(Cn1cc(/C=C2\SC(=O)NC2=O)c2ccccc21)Nc1ccccc1`, the displacement came out at -4.9%.

`COc1ccc(-c2nc3ccccc3o2)cc1NC(=O)c1cc2ccccc2cc1OC`: the displacement is -8.6%.

For the compound `O=C(O)CCCCCN1C(=O)C(O)=C(C(=O)/C=C/c2ccccc2)C1c1cccc([N+](=O)[O-])c1` (centres undefined), the displacement came out at 96.1%.

For the compound `CCOc1ccc(/C=C2/SC(=S)NC2=O)c(OCC)c1`, the displacement turned out to be 114%.

The values are drawn from PubChem BioAssay AID1240 (Sanford-Burnham Center for Chemical Genomics, 2008).
